A selection: hits, their analogues and other compounds. The true share with any hit is near 2.9%.
ABCB6 inh MLPCN: blocks the human ABCB6 transporter | Q9NP58 | K562-ABCB6 porphyrin accumulation, flow cytometry, 1 h; stronger effect = lower value | fluorescence ratio to DMSO, % at 10 µM | 0.19% of 360,000 active | AID 602162;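 active = fluorescence ratio to DMSO below 75%, the collection mean minus 3 SD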;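 also: signal is porphyrin accumulated inside mitochondria; lower ratio means ABCB6 inhibition with less porphyrin fluorescence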
MEKK3 PB1 HTS: raises or lowers MEK5 binding to the human MEKK3 PB1 domain; bead-based flow cytometry, Alexa488-MEK5 binding to MEKK3; actives lie on both sides; 0 = blocked by unlabeled MEK5, 100 = vehicle; binding response (% of control), % at 10 µM; 1.4% of 290,000 active; AID 1529;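 active = binding response more than 3 SD above or below the average of its plate-row segment, actives on both sides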;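 also: Alexa488 bead fluorescence after subtracting the streptavidin-only scavenger bead signal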
Target sequence (Q99759 whole entry, looked up, the tested form may be a part): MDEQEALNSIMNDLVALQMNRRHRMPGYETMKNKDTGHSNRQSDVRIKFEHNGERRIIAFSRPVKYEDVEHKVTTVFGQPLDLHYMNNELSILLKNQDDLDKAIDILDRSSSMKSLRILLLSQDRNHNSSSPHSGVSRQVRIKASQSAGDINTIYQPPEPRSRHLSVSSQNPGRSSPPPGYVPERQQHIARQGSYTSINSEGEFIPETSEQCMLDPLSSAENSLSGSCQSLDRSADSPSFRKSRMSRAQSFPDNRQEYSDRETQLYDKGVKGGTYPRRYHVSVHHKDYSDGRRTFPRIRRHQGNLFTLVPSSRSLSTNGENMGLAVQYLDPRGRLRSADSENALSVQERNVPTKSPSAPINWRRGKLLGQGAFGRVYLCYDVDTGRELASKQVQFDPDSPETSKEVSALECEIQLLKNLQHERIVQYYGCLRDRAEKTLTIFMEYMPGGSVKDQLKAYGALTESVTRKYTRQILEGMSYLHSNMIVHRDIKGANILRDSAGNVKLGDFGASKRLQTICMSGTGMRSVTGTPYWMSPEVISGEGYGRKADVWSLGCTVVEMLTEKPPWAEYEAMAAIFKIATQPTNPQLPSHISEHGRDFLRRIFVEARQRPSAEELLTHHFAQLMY
CRFBP-R2 block: CRF-BP/CRF-R2 complex antagonism; HEK293 CRF-R2/CRF-BP, CRF-induced calcium fluorescence; inhibition, % at 11.8 µM; 0.59% of 350,000 active; AID 588475;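 active = inhibition of the ligand-induced calcium signal above about 50% at the single tested concentration, limit read from the data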
MEKK2 mut-MEK5: signal of MEK5 binding to mutant human MEKK2 PB1 domain | bead flow cytometry, Alexa488-MEK5 binding to MEKK2 mutant | percent response, % at 10 µM | 0.35% of 290,000 active; in the data active = percent response above about 24%, passing the limit was not always enough
CRFBP-R2 agonist: CRF-BP/CRF-R2 complex agonism. HEK293 CRF-R2/CRF-BP, calcium dye fluorescence (FLIPR); percent of saturating CRF peptide response. activation, % at 13.2 µM. 0.46% of 350,000 active. AID 588473;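 active = activation of at least 50%, plus an integration ratio under a set limit after plate pattern correction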
MEKK2 WT-MEK5: raises or lowers MEK5 binding to wildtype human MEKK2 PB1 domain; 1.1% of 290,000 active; bead flow cytometry, Alexa488-MEK5 binding to MEKK2 WT; actives lie on both sides; binding response (% of control), % at 10 µM; Q9Y2U5; in the data active = binding response below about 67% or above about 130%
MEKK2wt confirm: raises or lowers MEK5 binding to wildtype human MEKK2, retest. shares compounds with MEKK3 PB1 HTS. bead flow cytometry, Alexa488-MEK5 binding to MEKK2 WT; actives lie on both sides. binding response (% of control), % at 10 µM. 2.4% of 5,900 active; in the data active = binding response below about 16% or above about 210%; inactive = in between
MEKK2mut-MEK5: signal of MEK5 binding to mutant human MEKK2, retest; shares compounds with MEKK3 PB1 HTS; bead flow cytometry, Alexa488-MEK5 binding to MEKK2 mutant; percent response, % at 10 µM; 2% of 5,900 active; AID 1893; in the data active = percent response mostly above about 71%, no sharp cut-off; inactive = mostly below about 38%;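 also: higher means compound restores mutant binding toward wildtype level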
MEKK3 confirm: confirmation of inhibitors of MEK5 binding to human MEKK3. shares compounds with MEKK3 PB1 HTS. bead flow cytometry, Alexa488-MEK5 binding to MEKK3; stronger effect = lower value. binding response (% of control), % at 10 µM. 1.8% of 5,900 active. AID 1894;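 active = binding response below 72% of control, or above a set upper limit, though filed actives all read lower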
Of the large screens only hits and unclear results are named; the others gave an inactive call (follow-up assays come after a bar, where shown); [ ] = another dose, or the depositor's remark.

O=C(CSc1nnc(SCc2ccccc2Cl)s1)N/N=C/c1ccc(C(=O)O)cc1	none
O=C(Cn1c(O)c(/C=C2\C=Nc3ccccc32)sc1=O)Nc1ccc2c(c1)OCO2	MEKK3 PB1 HTS 79[inhibitor] | MEKK2wt confirm inactive | MEKK2mut-MEK5 inactive | MEKK3 confirm inactive
Cc1ccc(CN(C(=O)c2ccccc2C)C2CCS(=O)(=O)C2)o1 (stereo not given)	none
Cc1csc(NC(=O)c2cc(C)on2)n1	none (no result: MEKK3 PB1 HTS, MEKK2 mut-MEK5, MEKK2 WT-MEK5)
Cc1cc(C)nc(N/N=C/C2=C(N3CCOCC3)C(=C/c3ccccc3)/CC2)n1	none
CC[C@@H](C)[C@@H]1CN([C@@H](C)CN2CCC[C@H]2CN2C(N)=NC[C@H]2CC(C)C)C(=N)N1CCc1ccc(Cl)c(Cl)c1	none (no result: MEKK3 PB1 HTS, MEKK2 mut-MEK5, MEKK2 WT-MEK5)
c1ccc(Nc2nc(NCC3CCCO3)c3ccccc3n2)cc1 (stereo not given)	none
Cc1cc(C)c(SSc2nnnn2-c2ccccc2)c(C)c1	none (no result: MEKK3 PB1 HTS, MEKK2 mut-MEK5, MEKK2 WT-MEK5)
O=C(CSc1ccc(F)cc1)NC1CCCCC1	MEKK3 PB1 HTS 2.0[inhibitor], MEKK2 WT-MEK5 1.0[inhibitor] | MEKK2wt confirm inactive | MEKK2mut-MEK5 inactive | MEKK3 confirm inactive
CC(C)c1ccc(N2C(=O)/C(=C/N(C)C)SC2=S)cc1	MEKK2 WT-MEK5 62[inhibitor] | MEKK2wt confirm inactive | MEKK2mut-MEK5 inactive | MEKK3 confirm inactive
CCc1ccc(N=CC23c4ccccc4C(c4ccccc42)C2C(=O)N(c4ccc(OC)cc4)C(=O)C23)cc1 (stereo not given)	MEKK3 PB1 HTS 81[inhibitor] | MEKK2wt confirm inactive | MEKK2mut-MEK5 inactive | MEKK3 confirm inactive
COc1ccccc1C(=O)NNC(=O)C1CC=CCC1 (stereo not given)	MEKK3 PB1 HTS 25[inhibitor], MEKK2 WT-MEK5 38[inhibitor] | MEKK2wt confirm inactive | MEKK2mut-MEK5 inactive | MEKK3 confirm inactive
Cn1nnnc1SCC(=O)NC1CCCCC1	none
O=C(N/N=C/c1c(O)n(-c2ccc(Cl)cn2)c(=O)c2ccccc12)c1ccncc1	MEKK3 PB1 HTS 135, CRFBP-R2 agonist 55 | MEKK2wt confirm inactive | MEKK2mut-MEK5 inactive | MEKK3 confirm inactive
COc1ccccc1P(=O)(Cc1ccccc1[N+](=O)[O-])c1ccccc1 (stereo not given)	none
COCCSc1ccccc1C(=O)Nc1ccc(S(=O)(=O)N2CCOCC2)cc1	none
CNCc1ccccc1Sc1ccc(O)c(O)c1	none
COc1ccccc1CN(C)C[C@H]1OCc2cnnn2CCCC(=O)N([C@H](C)CO)C[C@@H]1C	none (no result: MEKK3 PB1 HTS, MEKK2 mut-MEK5, MEKK2 WT-MEK5)
COC(=O)c1c(NC(=O)CSc2nc(-c3ccco3)cc(C(F)(F)F)n2)sc2c1CCCC2	MEKK3 PB1 HTS 0.0[inhibitor], MEKK2 WT-MEK5 -8.0[inhibitor] | MEKK2wt confirm inactive | MEKK2mut-MEK5 inactive | MEKK3 confirm inactive
CCN1CCN(Cc2ccc(NC(=O)c3cc(NC(=O)c4cnnc5ccccc45)cc(OC)c3)cc2C(F)(F)F)CC1	MEKK2 WT-MEK5 142 | MEKK2wt confirm inactive | MEKK2mut-MEK5 inactive | MEKK3 confirm inactive
CC(=O)c1ccc(N(CC(=O)NC2CCCCC2)C(=O)CNC(=O)c2ccco2)cc1	none
COc1ccccc1N1CCN(CCCNC(=O)Nc2ccccc2C)CC1	MEKK2 mut-MEK5 29 | MEKK2wt confirm inactive | MEKK2mut-MEK5 inactive | MEKK3 confirm inactive
Nc1nonc1-n1nnc(C(=O)N/N=C/c2cccc(Cl)c2)c1CSc1ccc(Cl)cc1	none
O=C(NC(=O)c1c(Cl)cccc1Cl)Nc1ccc(Oc2cccnc2)nc1	none
CC1(c2ccccc2)NC(=O)N(CC(=O)Nc2ccccc2C(=O)NC2CC2)C1=O (stereo not given)	none
Cc1sc2nc(C(C)C)nc(SCC(=O)NCc3ccco3)c2c1C	MEKK3 PB1 HTS -1.0[inhibitor], MEKK2 WT-MEK5 -6.0[inhibitor] | MEKK2wt confirm inactive | MEKK2mut-MEK5 inactive | MEKK3 confirm inactive

Screening data deposited in PubChem by several laboratories.
